Screens from PubChem BioAssay.
Not all results are given here.
aSyn 5UTR act: Activators via SNCA 5'UTR binding, MLPCN | alpha-synuclein 5'UTR reporter, activators screen | activity score, % (tested at 7.5 µM), hits read low | 300,000 tested, 7.1% active; in the data active = activity score below about -60%
Numbers stand for hits; – = inactive.

SMILES | aSyn 5UTR act
O=C1S/C(=C\C=C\c2ccco2)C(=O)N1c1ccc(O)cc1 | -244.9
CSc1nnc(-c2cc3c(s2)-c2ccccc2CC3)o1 | -169
c1csc(-c2nc(N3CCCCC3)no2)c1 | -137
O=C(Nc1ccc(Cc2ccncc2)cc1)c1ccco1 | -75
O=C(CCl)Nc1cc(SCC(O)CO)cc([N+](=O)[O-])c1 (stereo not drawn) | –
O=C(Nc1ccc2c(c1)OCO2)N1CCCC1 | -88
Nc1ccccc1Nc1cc(-c2ccccc2)[nH]n1 | -171
CC(=O)c1c(C)[nH]c(C(=O)Nc2ccc3c(c2)OCCO3)c1C | -144
O=C(Nc1sc2c(c1C(=O)O)CCC2)c1ccco1 | -62
CCC(C)NC(=O)c1cc2cc3ccc(OC)cc3nc2o1 (stereo not drawn) | -147
CC(=O)Nc1cccc(OCC(=O)Nc2sccc2C(N)=O)c1 | -81.7
Cc1cc(C(=O)N/N=C\c2cc(C(C)(C)C)ccc2O)n[nH]1 | –
Nc1ncc(Br)cc1N=Cc1ccccc1 | -197
CC(C)=CC(=O)NCCc1ccccc1 | -64
O=C(c1cc(COc2ccc3ncccc3c2)on1)N1CCC[C@H]1CO | -66.7
Cn1ccsc1=NC(=O)c1cccc(OC(F)F)c1 | -128
CC1=CC(C)(C)N(C(=O)CNC2CCCC2)c2cc(C)ccc21 | -107
Cc1cccc(Cc2nnc(CCC(=O)N(C)CCc3ccccc3)o2)c1 | -137
COc1ccc(NC(=O)C=C(C)C)cc1Cl | -122.2
O=C(Nc1ccc2c(c1)OCO2)N1CCN(c2ncc(C(F)(F)F)cc2Cl)CC1 | -104
N#C/C(=N/Nc1ccc(OC(F)(F)F)cc1)C(N)=S | -71
CC1CCC(=O)N(CCSc2ccccc2)CC1 (stereo not drawn) | -116
Cc1cccc(NC(=O)C(=O)NCc2ccccn2)c1 | -70
O=C(c1cc(-c2ccc3c(c2)OCO3)on1)N1CCN(c2ccccc2)CC1 | -245
C/C(=N\Nc1nncc2ccccc12)c1ccc(C(C)(C)C)cc1 | -84
SMILES | aSyn 5UTR act
O=C(Cc1c[nH]c2ccccc12)NCc1cccs1 | -63
O=c1c2oc3nc4c(cc3c2ncn1CCCc1ccccc1)CCCC4 | -105.1
COc1cc(C(=O)Nc2ccc3ccccc3c2)cc(OC)c1OC | –
c1ccc(-c2noc(CCC3CCCC3)n2)cc1 | -121
O=C(Nc1ccccc1)N(CCCN1CCOCC1)Cc1ccccc1F | -84
Cc1nc(NC(=O)c2ccccc2)nc2cc3c(cc12)OCO3 | -127
O=C(COc1cccc2cccnc12)Nc1nccs1 | -85
Cc1ccc2[nH]c3c(NCc4ccco4)ncnc3c2c1 | -203
CC(C)c1nc2sc3c(NCc4ccco4)ncnc3c2c2c1COC(C)(C)C2 | –
CC(/C=N\NC(=O)CN1CCN(Cc2ccccc2)CC1)=C\c1ccco1 | -94
COC(=O)Cn1c(=NC(=O)c2ccc(Cl)s2)sc2cc(F)ccc21 | -111
NS(=O)(=O)c1ccc2nc(NC(=O)c3ccc(Br)o3)sc2c1 | -141
CCC1C(=O)n2nc(-c3ccccc3)cc2N=C1C (stereo not drawn) | -143
O=[N+]([O-])c1cc([N+](=O)[O-])c(Oc2cccc(Cl)c2Cl)cc1NN1CCCCC1 | –
CCOC(=O)c1cnc(Nc2ccccc2)nc1C(F)(F)F | -89
COc1ccc(-c2nn(-c3ccccc3)cc2/C=N/NC(=O)c2ccc(Br)o2)cc1 | -97.5
CCCCc1ccc(-c2nc(NC(=O)C3C4CCC(O4)C3C(=O)O)sc2C)cc1 (stereo not drawn) | -128.3
Cc1nn(CC(=O)c2ccccc2Cl)c(C)c1[N+](=O)[O-] | -176.9
O=C(O)CC(=O)Nc1ccc(Oc2ccc(C(F)(F)F)cn2)c(Cl)c1 | –
COC(=O)Cn1c(=NC(=O)c2ccc([N+](=O)[O-])s2)sc2cc(Br)ccc21 | -67.8
COc1ccc(-c2cc3ccccc3[nH]2)cc1 | -159
O=[N+]([O-])c1ccc(N2CCN(c3ccccc3F)CC2)nc1 | -66
Cc1cc(C)c(C#N)c(SCc2cn3c(C)cccc3n2)n1 | -104
Oc1ccc(-c2nc3ccc4ccccc4c3c3c2CCC3)cc1O | -151
CC1(C)CCC(=O)N2CC[C@H]3C[C@H](OC(=O)Nc4ccc5c(c4)OCO5)C[C@@H]1[C@H]32 | -105
SMILES | aSyn 5UTR act
COc1cc2cc(-c3ccc(OC)c(OC)c3C)nc(N)c2cc1OC | –
Cc1ccc(Nc2ncnc3ccccc23)cc1 | -114
O=C(Nc1nnc(C2CC2)o1)c1ccc(S(=O)(=O)N2CCCc3ccccc32)cc1 | –
CCN(CC)CCn1c(NC(=O)c2ccc(C)cc2)nc2ccccc21 | -65
CN1/C(=C\C(=O)c2cccnc2)Sc2ccccc21 | -94
O=C(NCC1CCCO1)c1ccc(N2CCCCC2)nc1 (stereo not drawn) | -83
O=C(c1ccc(F)cc1)c1cc2ccc(O)cc2oc1=O | -62
CCCN1C(=O)c2cc(C(=O)NC3CCCCCC3)ccc2C1O (stereo not drawn) | -81
O=C(NC1CC(=O)c2sccc21)c1ccc(Cl)cc1Cl (stereo not drawn) | -87
Cc1ccc(SCc2cn3cc(Cl)ccc3n2)cc1 | -136
CCOCC(=O)Nc1nc2ccc(C)cc2s1 | -85
CC1(C(=O)OCC(=O)c2c[nH]c3ccccc23)CC1(Cl)Cl (stereo not drawn) | -260
O=C(Nc1ccn(-c2ccccc2)n1)c1ccccc1Br | -161
Cc1ccc(Nc2nnc(SCC3CCCCO3)s2)cc1 (stereo not drawn) | -137
CC(=O)c1c(C)[nH]c(C(=O)OCCOc2ccccc2)c1C | –
NC(=O)c1c(NC(=O)c2ccccc2)sc2c1CCc1ccccc1-2 | -211
Nc1ccc(C(=O)N/N=C2\CCCc3c2[nH]c2ccccc32)cc1 | -73.5
O=C(c1ccccc1)c1cc2ccccc2o1 | -149.1
Fc1ccccc1Nc1nc2ccccc2n2nnnc12 | -146.1
C#CC(=O)N(c1cccc(OC)c1)C(C(=O)NC1CCCC1)c1cccs1 (stereo not drawn) | –
O=C(Nc1ccccc1)N1CCc2ccccc2C1 | -126
Cc1ccc2oc(C(=O)NCCCN3CCOCC3)c(C)c2c1 | -95
C/C=C/c1ccc(OCC(=O)OCc2csc(Nc3ccc(C)cc3)n2)c(OC)c1 | -176.8
C/C(=N\Nc1ccc(F)cc1F)c1ccc(N2CCOCC2)cc1 | -96
Cc1cc(C(=O)COc2cccnc2[N+](=O)[O-])c(C)n1-c1ccccc1F | –
SMILES | aSyn 5UTR act
O=C(Cn1cnc2ccccc2c1=O)Nc1ccc2c(c1)OCO2 | -120.1
O=C1NCCN/C1=C\C(=O)c1ccc(Cl)cc1 | -108.7
O=C(CCS(=O)(=O)c1ccccc1)NC12CC3CC(CC(C3)C1)C2 | -179.3
Cc1ccc(C)c(OCc2cc(C(=O)N3CCOCC3)no2)c1 | -97
C/C(=N\NC(=O)c1ccc(CSc2nncn2C)cc1)c1cccs1 | -62
Cc1nc2c(C(=O)N3CCCCC3)cnn2c(C)c1Cc1ccccc1F | -117
O=C(NCCc1ccccc1)c1ccccc1NC(=O)C1CC=CCC1C(=O)O (stereo not drawn) | -133
CC1CN(C(=O)c2cccc(COc3ccc(Br)cc3)c2)CC(C)O1 (stereo not drawn) | -104
N#C/C(=C/c1ccc(N2CCOCC2)o1)c1ccc(Cl)cc1 | -286
CCN(CC)S(=O)(=O)c1ccc2oc(Nc3ccccc3)nc2c1 | -128.8
COc1cccc(OCc2nc3ncc(Br)cc3[nH]2)c1 | -77
O=C(/C=C\Nc1ccc2c(c1)OCO2)c1cccs1 | -147
Cc1cc(NC(=O)c2coc(=O)c(Br)c2)ccc1C(C)C | -75.5
Fc1ccc(COc2ccc(-c3nnco3)cc2)c(Cl)c1 | -96
CCOc1ccc(/C=C/C(=O)Nc2cccc(C(C)=O)c2)cc1 | -150.7
Nc1ccc2c(c1)Cc1cc([N+](=O)[O-])ccc1-2 | -79
CC(=O)c1ccc(NC(=O)COc2ccccc2C(=O)Nc2ccccc2)cc1 | -78
COc1ccc(/C=C/C(=O)c2ccc([N+](=O)[O-])o2)cc1OC | –
COC(=O)c1c(C)oc2ccc(N(C(=O)c3ccncc3)S(=O)(=O)c3ccc(C)cc3)cc12 | –
